Experiment [1] in a line: ZIKV-mCherry secondary qHTS for Zika virus inhibitors (AID 1347158). Also: potency is read from the fitted curve at half-maximal effect. Put shortly:
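Vero cells, 5,000/well, plated overnight at 37 °C, then compound added and infected with recombinant ZIKV-mCherry at MOI 1 for 48-72 h. PFA-fixed, Hoechst nuclear stain, high-content imaging; cells with mCherry intensity above 450 RFU scored infected, reported as percent infection.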
(qHTS replaces the single test concentration by a dilution series.)

Experiment [2] in a line: Vero cells viability qHTS for Zika virus inhibitors (AID 1347167). Put shortly:
(§1)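 Counter-screen for cytotoxicity of hits from NS2B-NS3 protease qHTS. Overnight-attached cells (2.5 x 10^5 cells/mL, DMEM/4% FBS) were dosed in titration, incubated 24 to 48 hours, then assayed by CellTiter Glo.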

Experiment [3] is described as follows: HepG2 cells viability qHTS for Zika virus inhibitors (AID 1347168). Put shortly: as §1
Experiment [4] in a line: Tertiary RLuc qRT-PCR qHTS assay for Zika virus inhibitors (AID 1347169). Also: nearly all actives have a fitted effect of over 55% in size. Also: potency is read from the fitted curve at half-maximal effect. The procedure, abridged:
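Vero cells (1,000 per well) plated overnight at 37 degrees C, treated with compound in DMSO, then infected with recombinant ZIKV-RLuc (Cambodian) at MOI 1-2 for 48-72 hrs. Live-cell Renilla luciferase substrate added; luminescence read after 1-1.5 hrs.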

For experiment [5], the target named is Lysine-specific demethylase 5B (Homo sapiens) (UniProt Q9UGL1). The experiment in a line: Optimization screen for KDM5B Histone Demethylases FDH coupled qHTS against the LOPAC library (AID 1347166). Put shortly:
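KDM5BDeltaAP (200nM final) preincubated 10 min with compound, then 12.5uM H3K4Me3, 25uM a-ketoglutarate, ascorbate, Fe(II), NAD+ and FDH added; 50mM HEPES pH 7.5, 0.01% Tween-20. NADH fluorescence (340/450 nm) change over 30 min, room temperature.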

Experiment [6] deals with Zika virus NS2B-NS3 protease (linked). Description: 384 well plate NINDS AMC confirmatory qHTS for Zika virus inhibitors (AID 1347163). Also: nearly all actives have a fitted effect of over 50% in size. Also: potency is read from the fitted curve at half-maximal effect. The procedure, abridged:
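Linked protease 5/30/60 nM final; cpds up to 1 mM final, ~15 min preinc. Substrate Ac-VKTGKR-AMC 30 microM final. RT, dark, 25 min; FI ex 355/em 460; normalized to no-enzyme/no-inhibitor ctrls.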

Experiment [7] deals with Zika virus NS2B-NS3 protease (linked construct). The experiment in a line: 384 well plate NINDS Rhodamine confirmatory qHTS for Zika virus inhibitors (AID 1347164).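 Also: fluorescence from protease cleavage of Ac-LKRR-rhodamine 110 substrate; nearly all actives have a fitted effect of over 65% in size.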 Also: potency is read from the fitted curve at half-maximal effect. The procedure, abridged: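 Linked protease at a final 5 nM, 30 nM or 60 nM was preincubated ~15 min with compounds, then given 10 microM Ac-LKRR-Rhodamine 110. Fluorescence (ex 485/em 538 nm) after 25 min in the dark at room temperature.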

Molecules are shown by their SMILES. Records with an inconclusive call do not appear. A call without a number means that no potency is given here. Calls of active or inactive are those of the source. Calls follow the shape of the dose curve; as a rule, active = well fitted curve in the direction sought with a large enough effect; inconclusive = small, poorly fitted or top-dose-only effect, or another doubt; inactive = no such curve, though single readings can be large; an effect the other way counts as inactive or inconclusive.

Lysine-specific demethylase 5B (Homo sapiens), sequence (Q9UGL1 whole entry, looked up): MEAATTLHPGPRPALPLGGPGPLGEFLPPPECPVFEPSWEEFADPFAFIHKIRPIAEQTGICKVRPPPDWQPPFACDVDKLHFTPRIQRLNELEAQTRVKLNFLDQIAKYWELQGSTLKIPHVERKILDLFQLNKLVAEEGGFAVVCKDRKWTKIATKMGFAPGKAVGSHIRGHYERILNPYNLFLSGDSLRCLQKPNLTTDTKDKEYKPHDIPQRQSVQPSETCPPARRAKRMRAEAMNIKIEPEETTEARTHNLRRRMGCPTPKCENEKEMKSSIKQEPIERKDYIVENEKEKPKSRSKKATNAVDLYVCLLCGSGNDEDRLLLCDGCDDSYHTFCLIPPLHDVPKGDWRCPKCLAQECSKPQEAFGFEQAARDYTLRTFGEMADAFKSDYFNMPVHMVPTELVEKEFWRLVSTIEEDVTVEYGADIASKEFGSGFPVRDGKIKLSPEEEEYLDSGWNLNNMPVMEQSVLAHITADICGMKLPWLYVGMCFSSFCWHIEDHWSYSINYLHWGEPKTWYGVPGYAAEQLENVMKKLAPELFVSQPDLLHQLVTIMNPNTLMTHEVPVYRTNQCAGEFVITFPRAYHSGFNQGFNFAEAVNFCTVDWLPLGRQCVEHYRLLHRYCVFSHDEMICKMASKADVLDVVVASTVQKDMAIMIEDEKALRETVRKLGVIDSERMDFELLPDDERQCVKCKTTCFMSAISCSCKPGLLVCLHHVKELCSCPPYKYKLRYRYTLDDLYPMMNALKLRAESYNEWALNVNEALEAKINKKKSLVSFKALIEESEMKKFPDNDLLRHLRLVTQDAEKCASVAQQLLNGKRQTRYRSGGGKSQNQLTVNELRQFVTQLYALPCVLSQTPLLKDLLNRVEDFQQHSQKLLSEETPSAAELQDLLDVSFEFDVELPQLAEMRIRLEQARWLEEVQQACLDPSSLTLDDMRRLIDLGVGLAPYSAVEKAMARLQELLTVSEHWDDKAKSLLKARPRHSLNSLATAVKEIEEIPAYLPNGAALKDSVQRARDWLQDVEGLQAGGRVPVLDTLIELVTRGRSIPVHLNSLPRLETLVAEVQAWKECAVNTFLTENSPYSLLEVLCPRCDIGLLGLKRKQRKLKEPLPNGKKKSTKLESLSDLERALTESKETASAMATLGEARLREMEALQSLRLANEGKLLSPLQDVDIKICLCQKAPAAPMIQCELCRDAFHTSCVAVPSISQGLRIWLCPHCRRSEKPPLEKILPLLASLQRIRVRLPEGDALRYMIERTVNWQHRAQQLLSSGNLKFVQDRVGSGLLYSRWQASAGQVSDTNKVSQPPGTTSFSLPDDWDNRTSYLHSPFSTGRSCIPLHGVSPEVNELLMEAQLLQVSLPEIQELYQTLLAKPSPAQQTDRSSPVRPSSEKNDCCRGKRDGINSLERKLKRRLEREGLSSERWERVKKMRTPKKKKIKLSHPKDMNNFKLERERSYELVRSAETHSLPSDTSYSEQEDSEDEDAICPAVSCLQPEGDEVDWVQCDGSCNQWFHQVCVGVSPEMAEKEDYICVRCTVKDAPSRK

As for `Cc1cc2c(C(C)C)c(O)c(O)c(C=O)c2c(O)c1-c1c(C)cc2c(C(C)C)c(O)c(O)c(C=O)c2c1O`, the Potency in experiment [1] was 2.51 µM (active).
With `Cc1cc(SCc2sc(-c3ccc(C(F)(F)F)cc3)nc2C)ccc1OCC(=O)O`, the Potency entry in experiment [1] is “inactive”. Moreover, the compound was classed as inactive in experiment [2] and in experiment [3]. Also, in experiment [4], the Potency is 14.7 µM (active).
As to `CC(C)(Sc1ccc(CCN(CCCCC2CCCCC2)C(=O)NC2CCCCC2)cc1)C(=O)O`, the call in experiment [5], in experiment [2] and in experiment [3] was inactive.
As for `COc1cc2c(cc1OC)CN(CCc1ccc(NC(=O)c3cccc4c(=O)c5cccc(OC)c5[nH]c34)cc1)CC2`, in experiment [4], the Potency entry is “inactive”.
As to `CC(C)c1onc(-c2c(Cl)cccc2Cl)c1COc1ccc(/C=C/c2cccc(C(=O)O)c2)c(Cl)c1`, the Potency result in experiment [6] and in experiment [7] was “inactive” throughout.
With `COc1ccccc1-c1cccc(-c2c(O)c3cc(C#N)c(Cl)cc3[nH]c2=O)c1`, the Potency in experiment [6] is 50.1 µM (active); in experiment [7], 7.08 µM (active). Moreover, the compound was called inactive in experiment [2].
Regarding `CCN(CC)CCCC(C)Nc1ccnc2cc(Cl)ccc12` (stereo unspecified), in experiment [2], the compound was called inactive. In experiment [4], the Potency result is “inactive”.

The values are drawn from PubChem BioAssay (NCATS).
